This note sets out measurements from PubChem BioAssay (NCATS).

SMILES strings stand for the structures. Results filed as inconclusive are left out. Active and inactive are the calls of the source. The call rests on the fitted dose curve; in most records, active means well fitted curve in the direction sought with a large enough effect; inconclusive means small, poorly fitted or top-dose-only effect, or another doubt; inactive means no such curve, though single readings can be large; an effect the other way counts as inactive or inconclusive.

Assay [1] deals with Glutathione peroxidase 1 (Homo sapiens) (UniProt P07203). Put plainly: Primary qHTS Assay for Inhibitors of Recombinant Selenoprotein Glutathione Peroxidase 1 (GPX1) (AID 1845191). Further: nearly all actives have a fitted effect of over 65% in size. On activity, negative = inhibition: on the % scale 0 is the no-effect control and ±100 the full control effect. A digest of the protocol: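 10 nM GPX1 + cpd, 30 min RT; start w/ 1 mM GSH, 0.5 mM cumene hydroperoxide, 0.5 mM NADPH, 100 nM GR, 0.01% BSA; buffer 50 mM Tris-HCl pH 7.5, 2 mM EDTA, 150 mM NaCl; Fl 340/450, 0 & 15 min.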
Glutathione peroxidase 1 (Homo sapiens), sequence (P07203 whole entry, looked up): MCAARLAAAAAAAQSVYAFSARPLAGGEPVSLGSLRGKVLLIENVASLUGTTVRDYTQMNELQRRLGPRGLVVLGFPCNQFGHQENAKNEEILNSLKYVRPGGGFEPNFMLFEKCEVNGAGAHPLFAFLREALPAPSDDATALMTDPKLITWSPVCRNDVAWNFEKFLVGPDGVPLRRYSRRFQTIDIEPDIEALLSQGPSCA

Assay [2] has as its target Phospholipid hydroperoxide glutathione peroxidase GPX4 (Homo sapiens) (UniProt P36969). Put plainly: Primary qHTS Assay for Inhibitors of Recombinant Selenoprotein Glutathione Peroxidase 4 (GPX4) (AID 1845192). Further: nearly all actives have a fitted effect of over 65% in size. A digest of the protocol:
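NADPH consumption, followed by fluorescence at 340/450 nm between 0 and 15 min, reports GPX4 activity via coupled glutathione reductase (100 nM). Enzyme 200 nM was pre-exposed to compound 30 min; 0.5 mM cumene hydroperoxide and 1 mM GSH served as substrates.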
(In general: qHTS replaces the single test concentration by a dilution series.)

The target in assay [3] is Luciferin 4-monooxygenase (Photinus pyralis) (UniProt P08659). Put plainly: Primary firefly luciferase (FLuc) qHTS assay for identification of artifact compounds. (AID 1845220). Further: nearly all actives have a fitted effect of over 60% in size. Put shortly:
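Compounds sat 15 min at room temperature with 10 uM luciferin and 10 uM ATP (pH 7.6 Tris acetate). Firefly luciferase (10 nM final) was then added, and luminescence was read 5 min later. Data normalized to no-enzyme and DMSO controls were Hill-fitted.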

Assay [4] can be described thus: Primary fluorescence-based thiol-reactive (MSTI) qHTS assay for identification of artifact compounds. (AID 1845221). Further: nearly all actives have a fitted effect of over 65% in size. Further: potency means the concentration at half of the fitted maximal effect.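 On activity change, negative = thiol reactive: series mostly up to about 54 µM; thiol-reactive compounds lower the probe fluorescence signal.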 Put shortly:
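In PBS pH 7.4 with 2% DMSO, each compound met 4 uM MSTI for one hour at ambient temperature, shielded from light, before fluorescence detection.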

For assay [5], the system named is Nanoluciferase (engineered Oplophorus gracilirostris luciferase). Put plainly: Primary Nanoluciferase (NLuc) qHTS assay for identification of artifact compounds. (AID 1845222).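 Further: series mostly up to about 54 µM; 0% = DMSO and -100% = no enzyme.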 Put shortly:
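Luminescence from secreted NLuc (filtered, 1:55-diluted S16 cell medium) read 5 min after Nano-Glo substrate; compounds preincubated 15 min, RT. Hill fits of inhibition normalized to DMSO and no-enzyme.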

Phospholipid hydroperoxide glutathione peroxidase GPX4 (Homo sapiens), sequence (P36969 whole entry, looked up): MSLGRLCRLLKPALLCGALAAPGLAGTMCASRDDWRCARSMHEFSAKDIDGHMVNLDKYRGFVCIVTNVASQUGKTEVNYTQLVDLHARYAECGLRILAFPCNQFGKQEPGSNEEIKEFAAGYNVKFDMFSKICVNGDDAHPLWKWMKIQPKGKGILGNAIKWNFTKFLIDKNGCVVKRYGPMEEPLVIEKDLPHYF

On to `CCCNCCc1ccc(NS(=O)(=O)c2ccc(OC(F)(F)F)cc2)cc1`, for which the Potency entry in assay [1], in assay [2], in assay [3], in assay [4] and in assay [5] was “inactive” each time.
As to `N#Cc1cccc(C(=O)Nc2cc(-c3ccccc3)nn2-c2ccccc2)c1`, the Potency entry in assay [1], in assay [2], in assay [3], in assay [4] and in assay [5] was “inactive” in each case.
`CCC/C=C\C=C/CCc1cc(O)c([C@@H]2O[C@H](CO)[C@@H](O)[C@H](O)[C@H]2O)c(O)c1C(=O)OC`: the Potency result in assay [1], in assay [2], in assay [3], in assay [4] and in assay [5] was “inactive” throughout.
For the molecule `O=C(C1CCCCC1)N(CCN1CCN(c2ccccc2O)CC1)c1ccccn1`, the Potency result in assay [1], in assay [2], in assay [3], in assay [4] and in assay [5] was “inactive” each time.
Take `CC(CCC1(O)OC2CC3C4CC=C5C[C@@H](O[C@@H]6O[C@H](CO)[C@@H](O[C@@H]7O[C@@H](C)[C@H](O)[C@@H](O)[C@H]7O)[C@H](O)[C@H]6O[C@@H]6O[C@@H](C)[C@H](O)[C@@H](O)[C@H]6O)CC[C@]5(C)C4CC[C@]3(C)[C@@]2(O)[C@@H]1C)CO[C@@H]1O[C@H](CO)[C@@H](O)[C@H](O)[C@H]1O` (stereo not given in full): the Potency result in assay [1] and in assay [2] was “inactive” each time. The outcome in assay [3] is “inactive [at 11.6 µM]”. For the same molecule, the activity change, negative = thiol reactive in assay [4] is 40.3% [at 11.5 µM] (inactive). The activity, negative = inhibition in assay [5] was 0% [at 11.6 µM] (inactive).
In the case of `CCO[C@H]1CN(C2CCC(O)(c3ccc4c(c3)OCO4)CC2)C[C@@H]1NC(=O)CNC(=O)c1cccc(C(F)(F)F)c1` (stereo not given in full), the Potency result in assay [1], in assay [2], in assay [3], in assay [4] and in assay [5] was “inactive” in each case.
For the molecule `COC1=CC(=O)C=C(C)C12Oc1c(Cl)c(OC)cc(OC)c1C2=O` (stereo not given), the Potency result in assay [1], in assay [2], in assay [3], in assay [4] and in assay [5] was “inactive” throughout.
Turning to `CCNC(=O)N1CCCN(c2ccc(C(=O)NCCc3ccc(Cl)cc3Cl)cc2NC(=O)c2cccc(Cl)c2)CC1`, the Potency result in assay [1], in assay [2], in assay [3], in assay [4] and in assay [5] was “inactive” in each case.
With `CC(=O)O[C@H]1C[C@H](OC(C)=O)[C@]2(C)[C@H](CC[C@@]34O[C@@H]3C3=C(C)C(=O)O[C@@H]3C[C@H]42)C1(C)C`, the Potency result in assay [1], in assay [2], in assay [3], in assay [4] and in assay [5] was “inactive” throughout.
As to `CC(=O)NC(C)c1cnc(-c2cnc(Oc3ccc(OC(C)C)cc3)s2)s1` (stereo not given), the Potency result in assay [1], in assay [2], in assay [3], in assay [4] and in assay [5] was “inactive” throughout.
As for `C[C@H](CN(C)C)Oc1nc(Nc2cc3cccc(Cl)c3cn2)cnc1C#N`, the Potency entry in assay [1], in assay [2], in assay [3], in assay [4] and in assay [5] was “inactive” in each case.
On to `COC(=O)CC1OC(C)C2=C(O)c3c(O)cccc3C(=O)C23OC13` (stereo not given), for which the Potency entry in assay [1], in assay [2], in assay [3] and in assay [5] was “inactive” each time. For the same molecule, the Potency in assay [4] was 3.29 µM (active).
For the molecule `COc1ccccc1N1CCN(c2ncnc3n[nH]c(Br)c23)CC1`, the Potency entry in assay [1], in assay [2], in assay [3], in assay [4] and in assay [5] was “inactive” throughout.
In the case of `C=C1CC[C@@H]2[C@](C)(CO)[C@H](O)CC[C@@]2(C)[C@@H]1C/C=C1/C(=O)OCC1OC(=O)/C(=C/CO)C(O)C[C@@H]1C(=C)CC[C@@H]2[C@](C)(CO)[C@H](O)CC[C@]21C` (stereo not given in full), the Potency result in assay [1], in assay [2], in assay [3], in assay [4] and in assay [5] was “inactive” in each case.
In the case of `CCCCc1c(-c2ccc(OC)cc2)[nH]c2nccnc12`, the Potency result in assay [1], in assay [2], in assay [3], in assay [4] and in assay [5] was “inactive” each time.
Take `CC1(C)CC[C@]2(C(=O)O[C@@H]3O[C@H](CO)[C@@H](O)[C@H](O)[C@H]3O)CC[C@]3(C)C(=CCC4[C@@]5(C)CC[C@H](O[C@@H]6O[C@H](C(=O)O)[C@H](O)[C@H](O)[C@H]6O)C(C)(C)C5CC[C@]43C)[C@@H]2C1` (stereo not given in full): the Potency entry in assay [1], in assay [2], in assay [3], in assay [4] and in assay [5] was “inactive” each time.
As to `C=CC(=O)Nc1cccc(Nc2nc(Nc3ccc(OCCOC)cc3)ncc2F)c1`, the Potency result in assay [1], in assay [2], in assay [3] and in assay [5] was “inactive” in each case. For the same molecule, in assay [4], the Potency was 4.74 µM (active).
For `COc1cc(NC(=O)c2cccc(-n3cc(NC(=O)Nc4cccc(C)c4)cn3)c2)cc(OC)c1OC`, the Potency entry in assay [1], in assay [2], in assay [3], in assay [4] and in assay [5] was “inactive” each time.
On to `C[C@@H]1O[C@@H](O[C@H]2[C@H](O[C@H]3CC[C@@]4(C)C(CC[C@]5(C)C4C=C[C@]46OC[C@@]7(CCC(C)(C)C[C@H]74)[C@@H](O[C@@H]4O[C@@H](C)[C@H](O)[C@@H](O)[C@H]4O)C[C@]65C)[C@]3(C)CO)O[C@H](CO)[C@@H](O)[C@@H]2O[C@@H]2O[C@H](CO)[C@@H](O)[C@H](O)[C@H]2O)[C@H](O)[C@H](O)[C@H]1O` (stereo not given in full), for which the Potency entry in assay [1] and in assay [2] was “inactive” in each case. Moreover, in assay [3], the outcome was “inactive [at 11.6 µM]”. Moreover, the activity change, negative = thiol reactive in assay [4] is 75.2% [at 11.5 µM] (inactive). In addition, the activity, negative = inhibition in assay [5] was 3.17% [at 11.6 µM] (inactive).
Turning to `CCc1cccc(CC)c1-n1c(C=C(C)C)c(C(=O)N2CCNCC2)cc(-c2nc(-c3ccc(C(F)(F)F)cc3)cs2)c1=O`, the Potency entry in assay [1], in assay [2], in assay [3], in assay [4] and in assay [5] was “inactive” throughout.
Consider `Cn1ccc(NC(=O)c2cc(Oc3ccc(C(=O)N4CCC4)c(F)c3)c3c(c2)OC(C)(C)C3)n1`, for which the Potency entry in assay [1], in assay [2], in assay [3], in assay [4] and in assay [5] was “inactive” in each case.
Take `O=C(Nc1ccc(CN2CCOCC2)cc1)c1ccc(-c2cccc(Cl)c2)o1`: the Potency result in assay [1], in assay [2], in assay [3], in assay [4] and in assay [5] was “inactive” each time.
